From PubChem BioAssay

The compounds below were run against Voltage-gated potassium channel subunit beta-2 (Rattus norvegicus) (UniProt P62483) (assay: KvBeta enzyme negative modulators, primary screen, biochemical, NADPH fluorescence (AID 622;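 also: slope of raw intensity against log time taken from 70 to 1610 s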)). Conditions: recombinant KvBeta, 4-cyanobenzaldehyde reduction, at 10 µM, stronger effect = higher value;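 active = fluorescence slope higher than the sample average by over 3 SD (cut at about -0.22 in these data, passing the limit was not always enough); inactive = the rest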.
Voltage-gated potassium channel subunit beta-2 (Rattus norvegicus), sequence (P62483 whole entry, looked up): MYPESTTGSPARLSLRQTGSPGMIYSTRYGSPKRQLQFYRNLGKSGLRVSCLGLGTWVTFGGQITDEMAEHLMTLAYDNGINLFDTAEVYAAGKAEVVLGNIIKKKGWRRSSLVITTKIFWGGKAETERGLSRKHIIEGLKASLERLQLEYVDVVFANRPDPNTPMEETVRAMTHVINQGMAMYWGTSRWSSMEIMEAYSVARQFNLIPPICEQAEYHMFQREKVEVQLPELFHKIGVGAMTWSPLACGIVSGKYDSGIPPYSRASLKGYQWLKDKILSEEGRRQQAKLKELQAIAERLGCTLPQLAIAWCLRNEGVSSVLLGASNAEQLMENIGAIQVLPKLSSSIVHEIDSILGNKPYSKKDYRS

Fluorescence slope, inactive:
CC(C)Cn1c(=O)c(C(=O)Nc2ccccc2S(N)(=O)=O)c(O)c2ccccc21 -0.393
O=C(CCN1CCc2ccccc2C1)Nc1ccc2c(c1)OCO2 -0.542
CCN1C(=O)c2ccccc2S(=O)(=O)c2ccc(C(=O)NCc3cccnc3)cc21 -0.569
O=C(O)CCc1ccc(-c2cccs2)o1 -0.366
CCCCOCCCNC(=O)c1cccs1 -0.443
O=C1CC(C2CCCO2)C(=O)N1Cc1ccccc1 (stereo not given) -0.489
Cc1onc(-c2ccccc2)c1C(=O)Nc1ccc(S(=O)(=O)N2CCCCC2)cc1 -0.599
O=C(CSc1nnc(-c2ccccc2)o1)N1CCN(c2ccccc2)CC1 -0.406
CC1=C(C(=O)Nc2ccccc2)C(c2ccccn2)n2nc(CCCO)nc2N1 (stereo not given) -0.532
COc1ccc(C(=O)CSc2nnc(C3CCCCC3)n2N)c(OC)c1 -0.612
COc1cc(NC(=O)Cc2ccccc2OC)cc(OC)c1 -0.452
COC(=O)CCC(=O)Nc1cccc(Br)c1 -0.478
N#Cc1c(NC(NC(=O)c2ccco2)C(=O)c2ccccc2)sc2c1CCCC2 (stereo not given) -0.369
O=C(COc1ccc2ccccc2c1)N1CCCC1 -0.28
COc1ccccc1S(=O)(=O)Cc1ccc(C(=O)NCCN2CCCCCC2)o1 -0.588
O=C1C2CC=CCC2C(=O)N1c1ccc(Cc2ccncc2)cc1 (stereo not given) -0.43
COCCNC(=O)C(c1ccc(O)cc1)N(Cc1ccco1)C(=O)CCC(=O)Nc1nccs1 (stereo not given) -0.499
Cc1ccc(C)c(NC(=O)c2ccc3c(c2)N(Cc2ccc(F)cc2)C(=O)CS3=O)c1 (stereo not given) -0.546
Cc1ccc(NC(=O)CN(C)S(=O)(=O)c2cccc3nsnc23)cc1Cl -0.333
CS(=O)(=O)N1CCC(C(=O)NCCC2=CCCCC2)CC1 -0.382
O=C(CSc1ncccn1)NCc1ccccc1 -0.531
Cc1cccnc1-n1c(CCN2C(=O)c3ccccc3C2=O)nc2ccccc2c1=O -0.327
CCCn1c(O)c(CN2CCCC(C)C2)c(C)c(C#N)c1=O (stereo not given) -0.472
COc1ccc(N2C(=O)CCC(C(=O)N3CCCCC3)C2c2ccc(OC)c(OC)c2)cc1 (stereo not given) -0.412
COC(=O)CSC1=C(C#N)C(c2ccc(F)cc2)CC(=O)N1 (stereo not given) -0.542
Cn1nnc2cc(C(=O)N3CCCCCC3)ccc21 -0.478
COC(=O)c1cc(-c2ccccc2)sc1NC(=O)c1cc(C)on1 -0.342
CCC(c1nnnn1C(C)(C)C)N1CCN(C2CCCC2)CC1 (stereo not given) -0.634
Cn1c(=O)c2ncn(CC(=O)NCCOc3ccc(C(C)(C)C)cc3)c2n(C)c1=O -0.582
O=C(COC(=O)c1cc(-c2ccco2)nc2ccccc12)NCc1ccc2c(c1)OCO2 -0.407
CCN=C1SC(CC(=O)Nc2ccccc2)C(=O)N1CC (stereo not given) -0.341
Cn1c(=O)c2c(nc(CN3CCCCC3)n2CCc2ccccc2)n(C)c1=O -0.572
COc1cc(C(O)c2nc3ccccc3n2C)cc(OC)c1OC (stereo not given) -0.453
c1ccc(CSc2nnc(-c3cccs3)n2Cc2ccco2)cc1 -0.488
CCCCC(=O)NCCNc1nc2c(c(=O)n(C)c(=O)n2C)n1Cc1ccccc1 -0.615
CCOc1ccccc1C1C(C(=O)Nc2ccc(OC)cc2)=C(C)Nc2nc(CCCO)nn21 (stereo not given) -0.443
CCCN(CCC)CCNC(=O)c1cc2c(=O)n(C)c3ccccc3c2n1C -0.456
Cc1nc2ccc(NC(=O)NCc3ccco3)cc2s1 -0.338
COc1cc(Br)cc(CN2CCN(C/C=C/c3ccccc3)CC2)c1O -0.606
COC(=O)C1=C(C)OC(N)=C(C#N)C1c1c(C)nn(-c2ccccc2)c1Cl (stereo not given) -0.524
